# Assay outcomes from PubChem BioAssay.
# This is a sample that favours compounds with a hit; in the whole collection about 2.2% have one here.
# TDP43 rescue: rescues yeast growth from TDP-43 toxicity | TDP-43 expressing yeast growth rescue, BacTiter-Glo, 24 h | Potency, µM (series often up to 46.1 µM), for the others: top-dose growth rescue (activation), actives largely listed as activators | actives 1.8% (n = 410,000); note: % of control where 0% means no effect; nearly all actives have a fitted effect of over 50% in size
#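 Cell-based yeast growth screen: TDP-43 expression induced in galactose, inoculum OD600=0.02 after raffinose pregrowth to mid-log. Read-out BacTiter-Glo luminescence at 24 hr, 30 deg C; inhibition of toxicity seen as signal increase.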
# Mito fusion act: mitochondrial division inhibition or fusion activation. S. cerevisiae fusion-defective mutant growth rescue, CellTiterGlo 48 h. Potency, µM (titrated, usually from 46.1 µM), inactives show at the top dose growth rescue (activation), usual class: activators. actives 0.23% (n = 320,000); note: % of control where 0% means no effect; nearly all actives have a fitted effect of over 45% in size
#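 Temperature-sensitive fusion-defective S. cerevisiae (e.g. fzo1-1, mgm1-5) were grown with compound in YPEG medium (3% ethanol, 3% glycerol) for 48 hours at 37C. Growth rescue was measured as viability by CellTiterGlo luminescence after 10 minutes at ambient.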
# Abeta rescue: compounds reversing amyloid beta toxicity in yeast; yeast expressing A-beta42, growth rescue, OD600, 48 h; response scale: 0% DMSO, 100% iron-clioquinol control; Potency, µM (series often up to 46.1 µM), hits mostly activators; actives 0.063% (n = 410,000); note: nearly all actives have a fitted effect of over 55% in size
#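 Yeast A-beta toxicity model in growth medium with pinned compounds, 48 h at 30 C; growth read as absorbance at 600 nm. Normalized to FeCl3/clioquinol equimolar mix (positive) and DMSO (negative).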
# aSyn yeast inh: alpha-synuclein toxicity inhibition in yeast; Yeast expressing alpha-synuclein, growth rescue, BacTiter-Glo, 24 h; Potency, µM (series often up to 46.1 µM), without a hit: at the highest dose growth rescue (activation), usual class: activators; actives 0.14% (n = 370,000); AID 652106; note: % of control where 0% means no effect; nearly all actives have a fitted effect of over 65% in size
#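 Readout is rescue of growth in alpha-synuclein-expressing yeast, so inhibitors of toxicity appear as activators. Growth after 24 hr at 30 deg C in galactose medium is quantified by luminescence.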
# FUS yeast rescue: rescues growth of FUS-expressing yeast; S. cerevisiae FUS-expressing, growth rescue, OD600, 24 h; Potency, µM (highest dose often 76.6 µM), hits mostly activators; actives 0.24% (n = 390,000);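 note: plate controls were DMSO vehicle for no effect and reference control for full effect; nearly all actives have a fitted effect of over 55% in size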
#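 Quantitative HTS measuring growth restoration of FUS-toxic yeast. Galactose-induced cells (OD 0.005) were exposed 24hr at 30C to compounds at several concentrations, then absorbance at 600 nm was recorded.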
# * hit, by the source's call; i = inactive; ? = inconclusive; nt = not tested or not shown; [ ] = remark or other dose. Calls come from the whole dose curve; as a rule, active = well fitted curve in the direction sought with a large enough effect; inconclusive = small, poorly fitted or top-dose-only effect, or another doubt; inactive = no such curve, though single readings can be large; an effect the other way counts as inactive or inconclusive. Potency is the fitted concentration of half-maximal effect.
SMILES,TDP43 rescue,Mito fusion act,Abeta rescue,aSyn yeast inh,FUS yeast rescue
Cc1nn(CC(=O)Nc2ccc3c(c2)OCCO3)c(C)c1[N+](=O)[O-],6.31µM*,nt,i,3.3%,i
COc1ccc2nc(N(Cc3cccnc3)C(=O)c3ccco3)sc2c1,?,nt,i,nt,i
COc1ccc(OC)c(NC(=O)CSc2nnc(-c3ccco3)n2-c2ccccc2)c1,7.9%,6.1%,i,-1.7%,i
Cc1ccc(C)c(Nc2nc(NCc3ccco3)nc3nccnc23)c1,nt,nt,nt,-1.2%,nt
CCOC(=O)C1CCCN(C(=O)c2cc3c(=O)n(C)c4ccccc4c3s2)C1 (stereo not given),20µM*,nt,i,nt,i
CC1CCc2nc(-c3cc4c(ccc5ccccc54)oc3=O)sc2C1 (stereo not given),nt,nt,nt,1.2%,nt
CC(C)CC1Nc2ncnc(N3CCCCC3)c2N(Cc2ccc(Br)cc2)C1=O (stereo not given),?,22.4µM*,?,13.7%,i
CCC(=O)Nc1nc2ccccc2n1CCN1CCOCC1,-0.6%,-3.1%,i,3.1%,i
NS(=O)(=O)c1ccc(Sc2ccc3c(c2)CCC3)nc1,15.8µM*,21.8%,i,-0.5%,i
COc1ccc(/C(N)=N/OC(=O)c2cccc([N+](=O)[O-])c2C)cc1,7.08µM*,0.2%,i,-3.4%,i
Cc1[nH]c2ccc(C(=O)N3CCN(c4ccc(F)cc4)CC3)cc2c1C,14.1µM*,0.7%,i,13.2%,i
COc1ccc(CNC(=O)CSc2nc3c([nH]2)c(=O)n(C)c(=O)n3C)cc1,nt,nt,nt,nt,i
O=C(NCCO)C1(C(=O)C2CC2)CC(c2ccccn2)=NO1 (stereo not given),nt,nt,nt,nt,i
Cc1cccc(Nc2ncnc3c2cnn3Cc2ccccc2)c1,15.8µM*,3.8%,i,1.0%,i
CCOc1ccc(-c2[nH]ncc2-c2ccc(Cl)cc2)c(O)c1,35.5µM*,2.8%,i,-45.6%,i
CCOc1ccc(NC(=O)CC2C(=O)N(c3ccc(OC)cc3)C(=O)N2C2CCCCC2)cc1 (stereo not given),-11.9%,nt,i,nt,39.8µM*
Cc1ccc(Cc2c(-c3cccc(Cl)c3)nc3ccc(Cl)cn23)cc1,15.8µM*,nt,i,24.0%,i
O=C(CSc1nnc(COc2ccccc2)n1-c1ccccc1)Nc1ccc2c(c1)OCCO2,nt,nt,nt,nt,i
Nc1ccc2c(c1)Cc1cc(N)c(Br)cc1-2,19.8%,nt,i,2.5%,nt
O=C(NC(=S)Nc1cccc([N+](=O)[O-])c1)C1CCCC1,12.6µM*,7.0%,?,-11.0%,i
Cc1cccc(N2CCN(c3ncnc4c3nc3n4CCCCC3)CC2)c1C,22.4µM*,nt,i,nt,i
CCc1nc(SCc2cc(Cl)ccc2OC)n[nH]1,?,17.2%,i,15.8µM*,i
Cc1ccc(-c2c(C(=O)NCCc3ccc(Cl)cc3)oc(=O)c3ccccc23)cc1,-8.8%,nt,i,nt,15.8µM*
O=C1CCCCC1C(Nc1ccc(Br)cc1)c1ccccc1 (stereo not given),12.6µM*,20.7%,i,19.3%,i
Cc1ccc(C)c(S(=O)(=O)c2c(C)cc(C)nc2Cl)c1,11.2µM*,-2.4%,i,2.9%,i
SMILES,TDP43 rescue,Mito fusion act,Abeta rescue,aSyn yeast inh,FUS yeast rescue
Cc1cccc(-n2c(C)cc(C(=O)C(=O)Nc3nncs3)c2C)c1,?,nt,i,nt,i
Cc1nc(NCC(=O)c2c[nH]c3ccccc23)sc1C,nt,nt,nt,-2.5%,nt
Cc1cc(Cl)ccc1Nc1ncnc2onc(C)c12,36.1%,nt,i,nt,i
Cc1ccccc1Cn1c(=O)n(Cc2ccc3c(c2)OCO3)c(=O)c2oc3ccccc3c21,9.8%,nt,i,nt,i
CC(C)Oc1ccc(S(=O)(=O)N2CCCCC2)cc1NC(=O)C1=COCCO1,10.6%,8.5%,i,5.2%,i
N/C(=N\OC(=O)c1ccncc1)c1cccc([N+](=O)[O-])c1,?,3.2%,i,5.4%,i
Cc1ccccc1-c1ccc(CN2C(C)C(=O)N(Cc3cn(Cc4ccco4)nn3)CCS2(=O)=O)cc1 (stereo not given),35.5µM*,nt,i,?,?
CCOc1ccccc1NC(=O)C1CCCC1,0.2%,nt,i,0.1%,i
CCC(C(=O)Nc1cc(Cl)ccc1OC)n1nc(-c2ccccc2)ccc1=O (stereo not given),11.2%,nt,i,nt,?
CCCCNc1c(-c2ccc(OC)c(Sc3ccc(OC)cc3)c2)nc2cnccn12,31.6µM*,nt,i,15.6%,?
COc1cccc(C(=O)Nc2cccc(NC(=O)c3ccc(Cl)cc3Cl)c2)c1,11.2µM*,nt,i,nt,i
Clc1cccc(Cc2c(-c3ccccc3)nc3ccc(Cl)cn23)c1,31.6µM*,nt,i,2.0%,i
COc1ccc(OC)c(-c2csc(NC(=O)CN3C(=O)C4CCCCC4C3=O)n2)c1 (stereo not given),2.0%,-3.6%,i,3.0%,?
O=c1cc(O)c2c([nH]1)CCC2,nt,nt,nt,-10.8%,nt
COc1cccc(NC(=O)c2cnsn2)c1,12.6µM*,3.4%,i,nt,i
CCOc1ccccc1NC(=O)c1cccc2ccccc12,7.94µM*,-2.7%,i,-0.8%,i
O=C(Nc1nnc(-c2cccs2)o1)c1cccc(C(F)(F)F)c1,7.08µM*,12.3%,6.31µM*,3.16µM*,i
Cc1ccc(CCNC(=O)c2oc(=O)c3ccccc3c2-c2ccc(C)cc2)cc1,?,nt,i,nt,?
CC(=O)Nc1c(C)nn(-c2ccccc2)c1N1CCC(C(=O)Nc2ccccc2C(F)(F)F)CC1,20.7%,nt,i,nt,i
Clc1ccc(N2CCN(Cc3ccc(Br)o3)CC2)cc1,-24.8%,1.4%,i,-5.0%,i
COc1ccccc1CNC(=O)CSc1nc(=O)[nH]c2c1CCC2,?,nt,i,nt,i
O=C(CCn1c(=O)oc2ccccc21)N(Cc1ccccc1)c1ccccc1,22.4µM*,19.0%,i,-0.5%,i
CCCCNC(=O)Cn1c(SCc2cccc(F)c2)nc2ccncc21,nt,nt,nt,-2.0%,nt
CC(=O)n1c2c(c3ccccc31)OC(N)=C(C#N)C2c1ccc(C(C)C)cc1 (stereo not given),0.8%,4.2%,i,20µM*,i
O=C(NCc1ccc(C(F)(F)F)cc1)C12CN(Cc3ccccc3)CC1C(c1cccc([N+](=O)[O-])c1)=NO2 (stereo not given),3.2%,-1.2%,i,4.7%,i
O=C(NCC(c1ccco1)N1CCc2ccccc21)c1ccccc1Br (stereo not given),14.1µM*,19.8%,i,13.3%,i
